Laboratory results published in PubChem BioAssay (NCATS).
Inconclusive results are not listed. Where a call stands in place of a potency, no number is given. The source made the active and inactive calls. Calls come from the whole dose curve; as a rule, active = well fitted curve in the direction sought with a large enough effect; inconclusive = small, poorly fitted or top-dose-only effect, or another doubt; inactive = no such curve, though single readings can be large; an effect the other way counts as inactive or inconclusive.

Key:
[1] = Cellular Toxicity (caspase-3) HepG2 (AID 654); note: potency is the fitted concentration of half-maximal effect;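 for caspase-3 activation: cells exposed to compound for 16 hours before reading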
Summary of the method: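 qHTS, HepG2, 1500 cells/well, complete medium; cpd 16 h 37 °C; Caspase-Glo 3/7, 20 min RT; lum. Norm: DMSO vs 100 uM tamoxifen; AC50 Hill fit.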

[2] = Cellular Toxicity (caspase-3) Jurkat (AID 655);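 note: cells exposed to compound for 16 h at 37 °C before reading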; note: potency is the fitted concentration of half-maximal effect
Summary of the method: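 Caspase 3/7 activation is scored as increased luminescence in Jurkat cells cultured with compound for 16 hours in complete medium. AC50 values come from Hill fits of qHTS concentration-response data normalized to DMSO and 100 uM tamoxifen controls.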

[3] = Cellular Toxicity (caspase-3) HUV-EC-C (AID 656)
Summary of the method: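 Read-out: luminescence proportional to caspase 3/7 activity, measured 20 min after adding Caspase-Glo 3/7 reagent. Cells (HUV-EC-C) had received compound for 16 hr at 37°C. Increases relative to DMSO and 100 uM tamoxifen gave concentration-response AC50 values.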

[4] = Cellular Toxicity (caspase-3) SHSY5Y (AID 657);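 note: cells exposed to compound for 16 hours at 37 °C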; note: potency is the fitted concentration of half-maximal effect
Summary of the method: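 Cells plated and incubated 5 h at 37 °C, dosed over a concentration range, incubated 16 h, then given Caspase-Glo 3/7 reagent for 1 h at room temperature before luminescence reading. Staurosporine (10 uM) defined full stimulation.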

[5] = Cellular Toxicity (caspase-3) BJ (AID 658)
Summary of the method: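 Luminescent aminoluciferin-substrate cleavage reports caspase 3/7 activity in normal human BJ fibroblasts after 16 hr compound exposure at 37 °C. Normalized to DMSO (basal) and 10 uM staurosporine (100%); AC50 from Hill fit of concentration-response.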

[6] = Cellular Toxicity (caspase-3) MRC-5 (AID 659);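 note: cells exposed to compound for 16 h at 37 °C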
Summary of the method: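 Luminescence from caspase-cleaved aminoluciferin substrate (Caspase-Glo 3/7, 1 hr RT) reports caspase 3/7 activity in MRC-5 lung fibroblasts after 16 hr compound exposure. Normalized to DMSO basal and 10 uM staurosporine as 100%; AC50 from Hill fits.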

[7] = Cellular Toxicity (caspase-3) Mesangial (AID 660); conditions: Potency: caspase-3 activation;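 note: cells exposed to compound for 16 h before the caspase read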; note: potency is the fitted concentration of half-maximal effect
Summary of the method: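 Concentration-response qHTS: compound-induced rise in caspase 3/7 luminescence in human mesangial cells after 16 h, normalized to DMSO and 100 uM tamoxifen controls.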

[8] = Cellular Toxicity (caspase-3) SK-N-SH (AID 661); note: potency is the fitted concentration of half-maximal effect
Summary of the method: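 Caspase 3/7 activation is measured as a luminescence increase from aminoluciferin released by substrate cleavage in SK-N-SH cells after 16 hr compound treatment; values are AC50 from concentration-response curves.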

[9] = Cellular Toxicity (caspase-3) H-4-II-E (AID 663); conditions: Potency: caspase-3 activation; note: potency is the fitted concentration of half-maximal effect;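 for caspase-3 activation: cells exposed to compound for 16 hr before readout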
Summary of the method: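 Luminescence from caspase-cleaved aminoluciferin substrate, read 20 min after reagent addition, reports caspase 3/7 activation in rat H-4-II-E cells after 16 hr compound exposure. Normalized to DMSO (basal) and 100 uM tamoxifen (100%); AC50 from Hill fits.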

[10] = Cellular Toxicity (caspase-3) Hek293 (AID 664);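 note: cells exposed to compound for 16 h at 37 °C before readout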
Summary of the method: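 Activation of caspase-3/7 is measured as increased luminescence from cleaved peptide-aminoluciferin substrate in HEK293 cells treated 16 hours at 37 °C. AC50 values come from Hill-equation fits of concentration-response data.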

CNC(=O)Oc1cccc2ccccc12
Potency [1]: inactive
Potency [2]: inactive
outcome [3]: inactive
Potency [4]: inactive
outcome [5]: inactive
outcome [6]: inactive
Potency [7]: inactive
Potency [8]: inactive
Potency [9]: inactive
outcome [10]: inactive

Oc1c(Br)cc(Br)cc1Br
Potency [1]: inactive
outcome [3]: inactive
Potency [4]: inactive
outcome [5]: inactive
outcome [6]: inactive
Potency [7]: inactive
Potency [8]: inactive
Potency [9]: inactive
outcome [10]: inactive

CC[n+]1c(-c2ccccc2)c2cc(N)ccc2c2ccc(N)cc21
Potency [1]: inactive
Potency [2]: inactive
outcome [3]: inactive
Potency [4]: inactive
outcome [5]: inactive
outcome [6]: inactive
Potency [7]: inactive
Potency [8]: inactive
Potency [9]: inactive
outcome [10]: inactive

CCCCCCCCCCCC[N+](C)(C)CCOc1ccccc1
Potency [1]: 39800 nM (active)
outcome [3]: inactive
Potency [4]: inactive
Potency [7]: inactive
outcome [10]: inactive

O=C(CCl)c1ccc(Cl)cc1Cl
Potency [1]: inactive
Potency [2]: 251 nM (active)
outcome [3]: inactive
Potency [4]: 2510 nM (active)
outcome [5]: inactive
outcome [6]: inactive
Potency [7]: inactive
Potency [8]: 1580 nM (active)

COP(=O)(OC)OC=C(Cl)Cl
Potency [1]: inactive
Potency [2]: inactive
outcome [3]: inactive
Potency [4]: inactive
outcome [5]: inactive
outcome [6]: inactive
Potency [7]: inactive
Potency [8]: inactive
Potency [9]: inactive
outcome [10]: inactive

CN(C)C(=S)SSC(=S)N(C)C
Potency [1]: inactive
Potency [2]: 63.1 nM (active)
outcome [3]: inactive
Potency [4]: inactive
outcome [5]: inactive
outcome [6]: inactive
Potency [7]: 398 nM (active)
Potency [8]: inactive
Potency [9]: inactive
outcome [10]: inactive

C[C@@H]1C[C@@H]([C@H](O)CC2CC(=O)NC(=O)C2)C(=O)[C@@H](C)C1
Potency [1]: inactive
outcome [3]: inactive
Potency [4]: inactive
outcome [5]: inactive
outcome [6]: inactive
Potency [7]: inactive
Potency [8]: inactive
Potency [9]: 15800 nM (active)
outcome [10]: inactive
